# Experimental data taken from the supplement of paper PMC11732987, “Enantioselective OTUD7B fragment discovery through chemoproteomics screening and high-throughput optimisation” (Communications Chemistry, 2025).
# Unmarked numbers belong to inactive results.
# Experiments:
# Test in all cases: log2 ratio of Biotin-Ahx-Ub-VS probe labelling (fragment/DMSO); higher = less target engagement (more negative = stronger competition), active = hit call of the paper (q ≤ 0.05, log2 ratio ≤ -1)
# Details in all cases: compound concentration: 200 uM; treatment time: 3 h
# [1] = biological target: T1, USP19 (UniProt O94966)
# T1 sequence (whole entry): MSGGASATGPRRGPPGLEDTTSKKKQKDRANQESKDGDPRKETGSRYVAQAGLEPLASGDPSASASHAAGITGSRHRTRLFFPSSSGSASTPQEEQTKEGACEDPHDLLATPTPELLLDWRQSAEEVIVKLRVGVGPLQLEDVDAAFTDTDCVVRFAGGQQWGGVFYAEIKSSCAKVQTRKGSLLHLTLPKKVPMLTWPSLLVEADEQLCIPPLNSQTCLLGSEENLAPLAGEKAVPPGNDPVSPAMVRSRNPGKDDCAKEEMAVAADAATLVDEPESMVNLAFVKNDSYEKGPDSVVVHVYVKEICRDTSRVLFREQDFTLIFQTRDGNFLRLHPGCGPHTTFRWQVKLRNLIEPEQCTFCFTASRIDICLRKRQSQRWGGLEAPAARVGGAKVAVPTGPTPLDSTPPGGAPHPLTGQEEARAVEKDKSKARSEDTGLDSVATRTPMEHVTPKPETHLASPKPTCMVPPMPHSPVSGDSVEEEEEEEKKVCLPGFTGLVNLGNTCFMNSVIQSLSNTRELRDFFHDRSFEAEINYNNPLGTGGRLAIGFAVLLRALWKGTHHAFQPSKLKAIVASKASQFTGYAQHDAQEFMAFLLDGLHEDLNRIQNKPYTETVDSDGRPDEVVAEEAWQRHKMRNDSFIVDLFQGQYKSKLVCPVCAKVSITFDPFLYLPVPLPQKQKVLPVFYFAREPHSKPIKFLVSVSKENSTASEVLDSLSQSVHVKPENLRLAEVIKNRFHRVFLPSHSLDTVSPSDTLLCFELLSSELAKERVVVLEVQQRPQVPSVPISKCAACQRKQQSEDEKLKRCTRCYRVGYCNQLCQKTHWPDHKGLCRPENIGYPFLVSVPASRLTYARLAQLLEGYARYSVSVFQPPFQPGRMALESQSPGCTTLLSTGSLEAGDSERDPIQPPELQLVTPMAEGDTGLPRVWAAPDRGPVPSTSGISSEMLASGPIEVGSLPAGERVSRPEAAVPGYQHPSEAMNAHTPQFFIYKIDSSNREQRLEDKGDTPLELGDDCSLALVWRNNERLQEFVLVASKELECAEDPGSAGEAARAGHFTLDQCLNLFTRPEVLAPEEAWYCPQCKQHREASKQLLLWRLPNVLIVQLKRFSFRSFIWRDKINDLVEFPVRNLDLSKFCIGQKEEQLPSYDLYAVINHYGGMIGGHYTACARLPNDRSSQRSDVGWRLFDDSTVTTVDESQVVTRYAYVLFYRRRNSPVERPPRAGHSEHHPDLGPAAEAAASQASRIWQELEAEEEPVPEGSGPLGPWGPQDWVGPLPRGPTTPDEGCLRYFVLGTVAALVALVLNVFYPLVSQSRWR
# How it was run: (§1)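 The table lists average log2 ratios of fragment over vehicle, from an unpaired t-test on global-median-normalised Spectronaut label-free quantities. Proteins with ≥2 unique peptides were used. Samples were HEK293T lysate (495 µg) treated in triplicate with fragment at 200 µM or vehicle for 3 h, then with Biotin-Ahx-Ub-VS (0.5 µM final) for 1 h, with labelled DUBs NeutrAvidin-enriched and run by diaPASEF LC-MS/MS.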
# [2] = biological target: T2, USP22 (UniProt Q9UPT9)
# T2 sequence (whole entry): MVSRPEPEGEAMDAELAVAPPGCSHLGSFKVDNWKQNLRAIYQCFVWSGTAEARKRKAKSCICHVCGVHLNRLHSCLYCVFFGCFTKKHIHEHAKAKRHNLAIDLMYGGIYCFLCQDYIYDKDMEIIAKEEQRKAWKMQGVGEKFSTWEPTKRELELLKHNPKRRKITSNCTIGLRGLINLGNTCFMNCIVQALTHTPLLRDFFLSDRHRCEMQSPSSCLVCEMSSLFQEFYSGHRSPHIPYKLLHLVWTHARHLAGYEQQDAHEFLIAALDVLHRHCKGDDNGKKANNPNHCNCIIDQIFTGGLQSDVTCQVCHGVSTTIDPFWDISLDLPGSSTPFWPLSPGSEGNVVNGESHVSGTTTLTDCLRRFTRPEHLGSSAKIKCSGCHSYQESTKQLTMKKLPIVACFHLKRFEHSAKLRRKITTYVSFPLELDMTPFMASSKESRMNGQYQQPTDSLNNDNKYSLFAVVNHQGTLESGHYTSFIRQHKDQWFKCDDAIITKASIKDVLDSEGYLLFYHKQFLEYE
# How it was run: as §1
# [3] = biological target: USP24 (UniProt Q9UPU5)
# How it was run: as §1
# [4] = biological target: T3, USP25 (UniProt Q9UHP3)
# T3 sequence (whole entry): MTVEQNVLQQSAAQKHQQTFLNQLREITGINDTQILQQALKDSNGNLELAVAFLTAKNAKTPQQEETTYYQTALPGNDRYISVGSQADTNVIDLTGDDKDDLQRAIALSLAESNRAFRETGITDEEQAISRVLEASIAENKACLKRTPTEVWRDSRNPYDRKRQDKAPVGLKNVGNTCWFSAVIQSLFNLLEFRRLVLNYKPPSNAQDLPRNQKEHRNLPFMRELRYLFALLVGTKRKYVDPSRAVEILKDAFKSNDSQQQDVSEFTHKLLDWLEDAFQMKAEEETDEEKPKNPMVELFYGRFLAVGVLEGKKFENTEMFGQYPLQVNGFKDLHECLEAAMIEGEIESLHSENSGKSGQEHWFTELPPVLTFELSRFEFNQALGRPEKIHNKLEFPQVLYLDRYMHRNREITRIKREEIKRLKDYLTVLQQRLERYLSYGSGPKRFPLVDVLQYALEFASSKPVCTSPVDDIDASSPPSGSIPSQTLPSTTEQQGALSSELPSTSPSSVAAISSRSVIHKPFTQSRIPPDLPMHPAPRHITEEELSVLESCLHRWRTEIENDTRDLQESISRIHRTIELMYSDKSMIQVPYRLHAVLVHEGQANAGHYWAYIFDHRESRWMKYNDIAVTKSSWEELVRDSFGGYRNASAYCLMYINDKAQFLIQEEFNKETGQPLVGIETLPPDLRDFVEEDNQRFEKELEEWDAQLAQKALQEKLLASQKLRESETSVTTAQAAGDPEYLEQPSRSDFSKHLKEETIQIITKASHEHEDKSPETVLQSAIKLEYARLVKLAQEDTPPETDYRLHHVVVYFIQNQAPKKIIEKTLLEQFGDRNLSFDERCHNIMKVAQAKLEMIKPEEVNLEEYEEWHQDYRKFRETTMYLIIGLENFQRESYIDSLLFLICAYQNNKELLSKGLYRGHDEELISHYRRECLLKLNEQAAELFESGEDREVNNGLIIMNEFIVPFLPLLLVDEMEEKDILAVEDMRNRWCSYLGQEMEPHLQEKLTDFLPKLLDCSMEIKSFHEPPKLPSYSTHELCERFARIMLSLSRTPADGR
# How it was run: as §1
# [5] = biological target: T4, USP28 (UniProt Q96RU2)
# T4 sequence (whole entry): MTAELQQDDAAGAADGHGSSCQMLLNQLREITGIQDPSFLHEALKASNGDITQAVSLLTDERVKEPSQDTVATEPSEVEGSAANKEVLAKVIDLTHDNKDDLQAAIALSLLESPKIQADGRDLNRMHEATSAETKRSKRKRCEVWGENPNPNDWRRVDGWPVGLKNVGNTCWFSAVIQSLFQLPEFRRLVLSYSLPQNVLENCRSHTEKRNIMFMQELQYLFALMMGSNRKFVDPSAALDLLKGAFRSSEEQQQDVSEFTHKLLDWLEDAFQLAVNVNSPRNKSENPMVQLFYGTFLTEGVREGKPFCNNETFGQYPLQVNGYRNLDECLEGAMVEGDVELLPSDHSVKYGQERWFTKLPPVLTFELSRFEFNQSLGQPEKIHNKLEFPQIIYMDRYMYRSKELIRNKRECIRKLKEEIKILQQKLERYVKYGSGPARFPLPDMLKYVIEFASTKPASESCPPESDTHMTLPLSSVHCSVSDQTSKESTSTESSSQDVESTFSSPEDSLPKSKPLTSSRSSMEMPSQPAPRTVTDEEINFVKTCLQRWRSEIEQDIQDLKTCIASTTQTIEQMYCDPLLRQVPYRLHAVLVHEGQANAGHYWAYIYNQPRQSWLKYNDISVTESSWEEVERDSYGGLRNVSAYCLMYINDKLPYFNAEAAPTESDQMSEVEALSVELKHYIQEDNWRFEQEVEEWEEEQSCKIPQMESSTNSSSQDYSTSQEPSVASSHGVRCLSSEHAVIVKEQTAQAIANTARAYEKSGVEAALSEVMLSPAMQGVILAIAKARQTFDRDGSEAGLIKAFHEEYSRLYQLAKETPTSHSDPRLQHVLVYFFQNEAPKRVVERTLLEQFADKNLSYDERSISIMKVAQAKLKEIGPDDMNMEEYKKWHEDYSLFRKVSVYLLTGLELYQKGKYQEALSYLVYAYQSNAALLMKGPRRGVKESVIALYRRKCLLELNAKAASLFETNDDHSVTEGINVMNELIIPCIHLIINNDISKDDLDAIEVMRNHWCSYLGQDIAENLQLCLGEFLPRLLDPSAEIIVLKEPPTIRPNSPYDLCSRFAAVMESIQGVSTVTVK
# How it was run: as §1
# Chain of USP24 (Q9UPU5 whole entry): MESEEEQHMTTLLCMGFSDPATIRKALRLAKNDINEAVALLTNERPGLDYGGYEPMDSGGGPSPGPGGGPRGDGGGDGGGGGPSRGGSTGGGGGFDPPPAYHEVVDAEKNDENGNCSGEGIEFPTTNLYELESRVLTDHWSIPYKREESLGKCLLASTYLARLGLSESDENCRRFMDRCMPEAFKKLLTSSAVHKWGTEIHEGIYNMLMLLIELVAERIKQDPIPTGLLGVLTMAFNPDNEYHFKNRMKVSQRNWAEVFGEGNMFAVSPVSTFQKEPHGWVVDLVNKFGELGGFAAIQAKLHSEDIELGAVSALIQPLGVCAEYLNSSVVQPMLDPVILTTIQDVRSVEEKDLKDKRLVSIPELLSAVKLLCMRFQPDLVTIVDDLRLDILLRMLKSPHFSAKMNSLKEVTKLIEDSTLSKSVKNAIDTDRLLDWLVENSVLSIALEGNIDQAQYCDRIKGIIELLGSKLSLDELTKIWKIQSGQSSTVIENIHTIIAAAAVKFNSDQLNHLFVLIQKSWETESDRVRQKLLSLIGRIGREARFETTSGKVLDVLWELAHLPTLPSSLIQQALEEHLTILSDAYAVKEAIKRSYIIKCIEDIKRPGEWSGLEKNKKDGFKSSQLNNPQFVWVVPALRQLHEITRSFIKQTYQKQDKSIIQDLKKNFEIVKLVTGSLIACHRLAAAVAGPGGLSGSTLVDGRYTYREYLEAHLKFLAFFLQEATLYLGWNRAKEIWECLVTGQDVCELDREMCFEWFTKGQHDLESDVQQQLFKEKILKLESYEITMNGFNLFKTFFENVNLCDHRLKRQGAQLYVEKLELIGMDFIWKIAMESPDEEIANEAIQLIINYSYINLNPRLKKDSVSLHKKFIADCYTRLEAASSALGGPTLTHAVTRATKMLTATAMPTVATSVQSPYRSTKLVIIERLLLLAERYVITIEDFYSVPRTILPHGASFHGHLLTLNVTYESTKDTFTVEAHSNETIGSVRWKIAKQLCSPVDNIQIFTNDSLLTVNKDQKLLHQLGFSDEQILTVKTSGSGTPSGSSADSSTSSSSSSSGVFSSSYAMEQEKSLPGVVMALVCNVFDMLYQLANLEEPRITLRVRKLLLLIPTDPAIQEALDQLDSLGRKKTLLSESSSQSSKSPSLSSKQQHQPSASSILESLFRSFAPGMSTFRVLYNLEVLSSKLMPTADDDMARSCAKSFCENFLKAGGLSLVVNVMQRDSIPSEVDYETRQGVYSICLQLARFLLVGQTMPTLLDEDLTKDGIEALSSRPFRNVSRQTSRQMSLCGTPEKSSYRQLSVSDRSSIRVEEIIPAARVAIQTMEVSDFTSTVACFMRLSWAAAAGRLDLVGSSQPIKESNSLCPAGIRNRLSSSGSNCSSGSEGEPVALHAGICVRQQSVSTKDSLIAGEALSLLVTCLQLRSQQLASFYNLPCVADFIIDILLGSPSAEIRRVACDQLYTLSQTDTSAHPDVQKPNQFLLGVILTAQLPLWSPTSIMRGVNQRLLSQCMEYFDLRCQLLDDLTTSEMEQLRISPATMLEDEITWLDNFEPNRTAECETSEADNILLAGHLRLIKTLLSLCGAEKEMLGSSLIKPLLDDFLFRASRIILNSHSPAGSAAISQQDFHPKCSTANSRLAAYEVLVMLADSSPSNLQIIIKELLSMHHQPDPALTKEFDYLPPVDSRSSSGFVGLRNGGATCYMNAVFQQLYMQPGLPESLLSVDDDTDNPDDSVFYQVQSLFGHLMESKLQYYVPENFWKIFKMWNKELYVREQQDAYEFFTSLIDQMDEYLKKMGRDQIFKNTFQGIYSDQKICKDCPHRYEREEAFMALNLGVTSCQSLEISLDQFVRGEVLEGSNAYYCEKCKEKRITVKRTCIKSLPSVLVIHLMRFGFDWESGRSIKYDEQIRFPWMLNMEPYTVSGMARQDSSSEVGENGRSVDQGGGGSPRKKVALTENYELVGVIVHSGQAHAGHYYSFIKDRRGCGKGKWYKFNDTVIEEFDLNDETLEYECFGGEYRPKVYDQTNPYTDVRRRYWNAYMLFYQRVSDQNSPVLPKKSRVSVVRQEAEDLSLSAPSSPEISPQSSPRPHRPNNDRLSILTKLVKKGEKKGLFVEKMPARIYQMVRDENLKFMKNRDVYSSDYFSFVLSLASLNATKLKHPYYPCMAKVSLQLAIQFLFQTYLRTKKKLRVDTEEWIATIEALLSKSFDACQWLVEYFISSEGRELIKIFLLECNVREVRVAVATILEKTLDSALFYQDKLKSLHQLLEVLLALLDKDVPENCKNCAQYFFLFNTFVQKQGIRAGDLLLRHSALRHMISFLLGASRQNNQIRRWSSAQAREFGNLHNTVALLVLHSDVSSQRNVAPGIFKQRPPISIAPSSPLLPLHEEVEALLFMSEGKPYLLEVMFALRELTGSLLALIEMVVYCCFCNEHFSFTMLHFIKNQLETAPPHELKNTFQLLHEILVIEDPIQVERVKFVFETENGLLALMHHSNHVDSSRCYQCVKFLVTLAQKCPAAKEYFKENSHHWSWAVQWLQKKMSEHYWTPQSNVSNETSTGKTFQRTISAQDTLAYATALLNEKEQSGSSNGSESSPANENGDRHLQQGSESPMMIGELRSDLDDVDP
structure (smiles),measurement,setting,value
CC1CN(c2ccc(NC(=O)CCl)cc2)CC(C)O1 (stereo not given),log2 ratio of Biotin-Ahx-Ub-VS probe labelling,[1],-0.126
same,log2 ratio of Biotin-Ahx-Ub-VS probe labelling,[2],-0.32
same,log2 ratio of Biotin-Ahx-Ub-VS probe labelling,[3],-0.205
same,log2 ratio of Biotin-Ahx-Ub-VS probe labelling,[4],-1.58 (active)
same,log2 ratio of Biotin-Ahx-Ub-VS probe labelling,[5],-1.57 (active)
